Assay results taken from publication PMC4336329 (PLoS ONE, 2015).
The whole screen tested about 310,000 compounds, of which about 14,000 (4.5%) showed an effect of 50% or more. Effects have a minus sign here. The entries come from a sample that favours strong results as a whole.

Biological target: human ether-à-go-go-related gene (hERG) potassium channel (human, UniProt Q12809)
Assay: primary screen, population patch clamp on CHO cells stably expressing hERG; higher = less effect of the substance
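Also: peak tail current of the secondary pulse compared with the same well before compound.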

Chain of human ether-à-go-go-related gene (hERG) potassium channel (Q12809 whole entry, looked up): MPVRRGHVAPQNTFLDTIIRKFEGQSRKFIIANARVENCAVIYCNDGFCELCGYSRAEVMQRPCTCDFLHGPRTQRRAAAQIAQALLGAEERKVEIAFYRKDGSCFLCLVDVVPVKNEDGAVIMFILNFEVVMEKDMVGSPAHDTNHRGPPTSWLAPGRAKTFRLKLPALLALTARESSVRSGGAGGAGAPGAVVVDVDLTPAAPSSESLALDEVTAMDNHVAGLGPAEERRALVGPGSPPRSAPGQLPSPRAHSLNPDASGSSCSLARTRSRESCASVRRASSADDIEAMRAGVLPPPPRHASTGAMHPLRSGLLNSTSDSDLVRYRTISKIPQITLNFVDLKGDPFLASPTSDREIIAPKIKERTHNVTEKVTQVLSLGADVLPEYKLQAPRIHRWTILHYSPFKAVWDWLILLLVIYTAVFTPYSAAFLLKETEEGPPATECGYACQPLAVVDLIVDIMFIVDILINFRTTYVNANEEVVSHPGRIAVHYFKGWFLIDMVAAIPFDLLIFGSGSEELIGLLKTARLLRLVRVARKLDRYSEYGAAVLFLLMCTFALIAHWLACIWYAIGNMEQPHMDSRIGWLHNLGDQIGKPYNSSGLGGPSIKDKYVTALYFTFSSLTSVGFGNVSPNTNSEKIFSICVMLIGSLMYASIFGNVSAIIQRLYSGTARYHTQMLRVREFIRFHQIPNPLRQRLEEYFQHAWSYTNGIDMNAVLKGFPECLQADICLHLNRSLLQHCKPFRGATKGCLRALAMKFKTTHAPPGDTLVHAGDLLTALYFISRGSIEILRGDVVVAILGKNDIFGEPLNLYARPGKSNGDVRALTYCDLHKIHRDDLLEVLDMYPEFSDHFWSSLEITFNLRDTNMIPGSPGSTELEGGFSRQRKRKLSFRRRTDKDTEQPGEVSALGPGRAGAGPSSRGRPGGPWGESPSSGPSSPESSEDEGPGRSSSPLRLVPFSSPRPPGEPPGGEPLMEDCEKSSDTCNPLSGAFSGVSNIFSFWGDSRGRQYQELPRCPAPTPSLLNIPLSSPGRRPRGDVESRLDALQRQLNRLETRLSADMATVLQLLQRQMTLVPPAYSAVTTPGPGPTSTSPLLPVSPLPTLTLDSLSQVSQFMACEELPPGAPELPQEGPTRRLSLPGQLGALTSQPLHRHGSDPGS

SMILES	hERG current change (%, negative = inhibition) at 10uM
O=[N+]([O-])c1ccc2c(c1N1CCCCC1)=NC1(CCCCC1)[N+]=2[O-]	-8.78%
OC(CN1CCN(c2cccc(Cl)c2)CC1)c1ccc(F)cc1 (stereo not shown)	-47.2%
CCN(CC)S(=O)(=O)c1ccc(-c2nnc(SCc3nnc(-c4ccc(C)cc4)o3)o2)cc1	8.8%
Cc1ncc(CN2CCCC(C(=O)c3sccc3C)C2)s1 (stereo not shown)	24.7%
OCCN1CCN(c2ncnc3scc(-c4ccc(F)cc4)c23)CC1	-22.1%
CCOc1ccc(N2C(=O)CC(N3CCN(c4ccc(Cl)cc4)CC3)C2=O)cc1 (stereo not shown)	18.5%
Cc1cc(C)c(C)c(OCC(O)CN2CCN(c3ccccn3)CC2)c1.Cl (stereo not shown)	-54.4%
CN(C)c1ccc(CNc2ccc3c(c2)ncn3C(C)(C)C)cc1	-27.2%
COc1ccc(NC(=O)CN(c2ccc(OC)c(Cl)c2)S(=O)(=O)c2ccccc2)c(OC)c1	8.77%
Cc1ccc(C)c(SCC(=O)N(C)CC(=O)Nc2ccc(N3CCOCC3)cc2)c1	-5.12%
O=C1COc2ccc(NC(=O)N3CCN(c4ccc(F)cc4)CC3)cc2N1	-79.8%
CCOc1cc(CNc2ccc3c(c2)OCCO3)cc(Br)c1OCC(N)=O	-17.6%
O=C(NCC1CCCO1)c1cc(-c2ccc(Cl)cc2Cl)on1 (stereo not shown)	-9.68%
O=C(CN(c1ccc([N+](=O)[O-])cc1)S(=O)(=O)c1ccccc1)N1CCCCC1	-61.9%
CCOc1ccccc1CN1CCN(Cc2cc(=O)c3ccccc3[nH]2)CC1CCO (stereo not shown)	-66.6%
Cl.N=c1n(CCN2CCCC2)c2ccccc2n1CC(O)c1ccc(Cl)c(Cl)c1 (stereo not shown)	-91.4%
CCc1ccccc1NC(=O)C(CC)Sc1nc2cc3c(cc2c(=O)n1Cc1ccco1)OCO3 (stereo not shown)	17.1%
CCOC(=O)C1CCCN(CC(=O)Nc2c(C(=O)OC)[nH]c3ccc(Br)cc23)C1 (stereo not shown)	-30.9%
CC(=O)Nc1cccc(NC(=O)c2cc([N+](=O)[O-])ccc2N2CCCCC2)c1	-69.3%
COc1ccccc1-c1nc(SCC(=O)O)n[nH]1	-1.65%
O=C(CN1CCN(S(=O)(=O)N2CCCCC2)CC1)Nc1ccc(Cl)c(Cl)c1	-28.2%

SMILES	hERG current change (%, negative = inhibition) at 10uM
Cc1csc(SCC(=O)NC23CC4CC(CC(C4)C2)C3)n1	-20.5%
COc1ccc(-c2csc(-c3cccs3)n2)c(OC)c1	15.8%
CCC(=O)c1ccc(N2CCCCCC2)c(F)c1	4.04%
COc1cccc(NC(=O)CCCOc2cc(=O)n(C)c3ccccc23)c1	12.6%
CN1CCc2c(n(CC(O)CNCc3ccccc3)c3ccccc23)C1=O.Cl (stereo not shown)	-52.8%
Cc1noc(C)c1S(=O)(=O)NCc1ccc(CN(C)C)cc1.Cl	6.09%
O=C1CCN(CCc2ccccc2)CCN1[C@H](CO)c1ccccc1	-25.7%
CCCCc1ccc(S(N)(=O)=O)cc1	15.7%
NC(=O)c1ccsc1NC(=O)COC(=O)c1ccc(Cl)c(N)c1	-3.1%
O=C(COc1ccc(Cl)cc1Cl)N1CCN(C(=O)c2ccco2)CC1	20.6%
c1ccc(CNc2ncnc3c2cnn3Cc2ccccc2)cc1	-22%
CCCCCCCCCCOC(=O)Cn1c(COc2ccc(C)cc2)[n+](C)c2ccccc21.[Cl-]	-74.9%
CCN(CC(=O)NC1CCS(=O)(=O)C1)S(=O)(=O)c1ccccc1 (stereo not shown)	7.7%
CC(C)c1ccc(-c2csc3ncnc(N4CCN(C)CC4)c23)cc1	-21.6%
Cc1ccc(NC(=S)NC2CCCC2)cc1	4.64%
CC1CC(C)CN(Cc2nc(N)nc(Nc3ccccc3)n2)C1 (stereo not shown)	-64.8%
Cc1ccccc1NC(=O)CN1CCC(NC(=O)Nc2ccccc2)CC1	-35.9%
COc1cc(/C=C/CN2CCN(CCC(C)C)C(CCO)C2)ccc1O (stereo not shown)	23%
CCCCn1c(N)c(N(CCOC)C(=O)C2CC(=O)N(c3cccc(SC)c3)C2)c(=O)[nH]c1=O (stereo not shown)	14.4%
CC1=C(C(=O)OC(C)C)C2(O)C(=O)c3ccccc3C2(O)N1 (stereo not shown)	12%
O=C(Nc1ccccc1)Nc1nnc(Cc2ccc(F)cc2)s1	20.1%

SMILES	hERG current change (%, negative = inhibition) at 10uM
CC(C)c1cc(-c2cc(C(=O)Nc3ccccc3)on2)nc(NCC2CC2)n1	10.3%
Cc1noc(C)c1COc1ccccc1C(=O)NC(C)c1ccc(Cl)cc1 (stereo not shown)	-55.8%
Nc1ccccc1NC1=CC(=O)CC(c2ccco2)C1 (stereo not shown)	10.4%
Br.Cc1ccccc1OCC(=O)NN1Cc2ccccc2C1=N	-0.416%
COC(=O)c1ccccc1NC(=O)N1CCN(C(=O)c2ccco2)CC1	-25%
CN1CCC(=C(c2ccc(Cl)cc2)c2ccccn2)CC1.O=C([O-])/C=C\C(=O)[O-]	-40.5%
COC(=O)c1ccc(CSc2nc3cc(Cl)ccc3s2)o1	9.32%
Clc1ccc(/C=N/c2c(-c3ccc(Cl)cc3)nc3n2CCS3)cc1	1.1%
CCCNC(=O)C(Cc1ccc(OC)cc1)NC(=O)c1ccc(C#N)cc1 (stereo not shown)	-50.7%
CCOc1cc(-c2nc3cc(C)ccn3c2NCC2CCCO2)ccc1O (stereo not shown)	-72.2%
OCCC1CN(Cc2ccc3nsnc3c2)CCN1C1CCCC1 (stereo not shown)	-25%
Cc1cccc(NC(=O)CSc2ccc(-c3ccco3)nn2)c1	-59.5%
COc1ccc(CC(=O)NC2CCCCCC2)c(OC)c1	-3.09%
Cn1c(=NCC(O)COc2ccccc2)sc2ccccc21 (stereo not shown)	-42.7%
CCc1onc(C)c1C(=O)Nc1ccc(N2CCOCC2)cc1	15%
CC1(C)Cc2cccc(OCC(=O)N3CCN(c4ccc([N+](=O)[O-])cc4)CC3)c2O1	-70.3%
Cc1cc(C)n(-c2ccc(C(=O)N3CCN(c4ccccn4)CC3)cc2)n1	-32.5%
COc1ccc(C(=O)NCc2ccc3c(c2)CCO3)cc1	7.15%
O=[N+]([O-])c1ccc(CN2CCN(c3ccccc3)CC2)o1	9.7%
